According to PubChem BioAssay AID1159580 (chemical genetic matrix, 2015):
Screen size: about 5,500 compounds; about 2,000 (36%) were called active. Roughly 18% stayed inconclusive and do not appear here. No stated cut-off is given here; in the data, active means normalized growth mostly below about 0.91 (no sharp cut-off); inconclusive means no clear call, values can overlap the other calls; inactive means mostly above about 0.92. Some of the results follow.

Assay: chemical genetic growth profiling, strain panel (AID 1159580);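 further: tested at 20 µM; growth read once vehicle control cultures reached saturation at 30 °C; 1 = growth at the plate median or of vehicle wells; lower values mean less growth of the strain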
Settings: growth OD

Measured: normalized growth

CC1(C)C(O)CC(O)C2(C)C1CC(O)C1(C)C2CCC2(C)C(c3ccoc3)OC(=O)C3OC321 (stereo not drawn)
inactive: S. cerevisiae deletion strains, locus YAL021C, strain ccr4, active compounds read low 0.989 | S. cerevisiae deletion strains, locus YAL026C, strain drs2, active compounds read low 0.983 | S. cerevisiae deletion strains, locus YAL030W, strain snc1, active compounds read low 0.998 | S. cerevisiae deletion strains, locus YBL061C, strain skt5, active compounds read low 1.01 | S. cerevisiae deletion strains, locus YBR009C, strain hhf1, active compounds read low 0.999 | S. cerevisiae deletion strains, locus YBR021W, strain FUR4, active compounds read low 0.974 | S. cerevisiae deletion strains, locus YBR023C, strain chs3, active compounds read low 0.997 | S. cerevisiae deletion strains, locus YBR171W, strain sec66, active compounds read low 0.988 | S. cerevisiae deletion strains, locus YBR229C, strain ROT2, active compounds read low 1.01 | S. cerevisiae deletion strains, locus YBR231C, strain swc5, active compounds read low 0.999 | S. cerevisiae deletion strains, locus YBR279W, strain paf1, active compounds read low 0.992 | S. cerevisiae deletion strains, locus YCL011C, strain gbp2, active compounds read low 0.976 | S. cerevisiae deletion strains, locus YCL016C, strain dcc1, active compounds read low 0.985 | S. cerevisiae deletion strains, locus YCL029C, strain bik1, active compounds read low 1.01 | S. cerevisiae deletion strains, locus YCL061C, strain MRC1, active compounds read low 1.01 | S. cerevisiae deletion strains, locus YCL069W, strain vba3, active compounds read low 1 | S. cerevisiae deletion strains, locus YCR088W, strain abp1, active compounds read low 0.988 | S. cerevisiae deletion strains, locus YDL005C, strain med2, active compounds read low 0.974 | S. cerevisiae deletion strains, locus YDL035C, strain GPR1, active compounds read low 1.02 | S. cerevisiae deletion strains, locus YDL040C, strain nat1, active compounds read low 0.991 | S. cerevisiae deletion strains, locus YDL074C, strain BRE1, active compounds read low 0.998 | S. cerevisiae deletion strains, locus YDL101C, strain DUN1, active compounds read low 1.02 | S. cerevisiae deletion strains, locus YDL185W, strain tfp1, active compounds read low 1.03 | S. cerevisiae deletion strains, locus YDL192W, strain arf1, active compounds read low 1.02 | S. cerevisiae deletion strains, locus YDR001C, strain nth1, active compounds read low 0.994 | S. cerevisiae deletion strains, locus YDR069C, strain doa4, active compounds read low 0.98 | S. cerevisiae deletion strains, locus YDR101C, strain arx1, active compounds read low 1.01 | S. cerevisiae deletion strains, locus YDR137W, strain rgp1, active compounds read low 0.988 | S. cerevisiae deletion strains, locus YDR150W, strain NUM1, active compounds read low 0.998 | S. cerevisiae deletion strains, locus YDR159W, strain sac3, active compounds read low 1.01 | S. cerevisiae deletion strains, locus YDR162C, strain NBP2, active compounds read low 1.01 | S. cerevisiae deletion strains, locus YDR195W, strain ref2 0.953 | S. cerevisiae deletion strains, locus YDR297W, strain sur2, active compounds read low 0.986 | S. cerevisiae deletion strains, locus YDR318W, strain mcm21, active compounds read low 1.03 | S. cerevisiae deletion strains, locus YDR334W, strain swr1, active compounds read low 0.985 | S. cerevisiae deletion strains, locus YDR335W, strain msn5, active compounds read low 0.987 | S. cerevisiae deletion strains, locus YDR388W, active compounds read low 1.02 | S. cerevisiae deletion strains, locus YDR392W, strain spt3, active compounds read low 1.02 | S. cerevisiae deletion strains, locus YDR502C, strain sam2, active compounds read low 1.02 | S. cerevisiae deletion strains, locus YEL003W, strain gim4, active compounds read low 1.01 | S. cerevisiae deletion strains, locus YEL037C, strain rad23, active compounds read low 0.987 | S. cerevisiae deletion strains, locus YEL061C, strain CIN8 (second series), active compounds read low 0.989 | S. cerevisiae deletion strains, locus YEL061C, strain CIN8, active compounds read low 0.998 | S. cerevisiae deletion strains, locus YER015W, strain faa2, active compounds read low 0.994 | S. cerevisiae deletion strains, locus YER016W, strain bim1, active compounds read low 0.999 | S. cerevisiae deletion strains, locus YER110C, active compounds read low 1.04 | S. cerevisiae deletion strains, locus YER111C, strain swi4, active compounds read low 0.98 | S. cerevisiae deletion strains, locus YER155C, strain BEM2 (second series), active compounds read low 1.01 | S. cerevisiae deletion strains, locus YER155C, strain BEM2, active compounds read low 0.99 | S. cerevisiae deletion strains, locus YER167W, strain BCK2, active compounds read low 1 | S. cerevisiae deletion strains, locus YFR010W, strain ubp6, active compounds read low 1.01 | S. cerevisiae deletion strains, locus YGL078C, strain dbp3, active compounds read low 1.03 | S. cerevisiae deletion strains, locus YGL086W, strain mad1, active compounds read low 1 | S. cerevisiae deletion strains, locus YGL167C, strain pmr1, active compounds read low 0.994 | S. cerevisiae deletion strains, locus YGL173C, strain kem1, active compounds read low 0.985 | S. cerevisiae deletion strains, locus YGL227W, strain vid30, active compounds read low 0.983 | S. cerevisiae deletion strains, locus YGL240W, strain doc1, active compounds read low 1.02 | S. cerevisiae deletion strains, locus YGL248W, strain PDE1, active compounds read low 1.01 | S. cerevisiae deletion strains, locus YGL253W, strain hxk2, active compounds read low 0.962 | S. cerevisiae deletion strains, locus YGR078C, strain PAC10, active compounds read low 1.01 | S. cerevisiae deletion strains, locus YGR135W, strain pre9, active compounds read low 1.03 | S. cerevisiae deletion strains, locus YGR229C, strain SMI1, active compounds read low 1 | S. cerevisiae deletion strains, locus YGR252W, strain gcn5, active compounds read low 1.01 | S. cerevisiae deletion strains, locus YHR013C, strain ard1, active compounds read low 0.959 | S. cerevisiae deletion strains, locus YHR027C, strain rpn1, active compounds read low 1 | S. cerevisiae deletion strains, locus YHR030C, strain SLT2, active compounds read low 1.01 | S. cerevisiae deletion strains, locus YHR079C, strain IRE1 (second series), active compounds read low 1.02 | S. cerevisiae deletion strains, locus YHR094C, strain hxt1, active compounds read low 1.02 | S. cerevisiae deletion strains, locus YHR129C, strain ARP1, active compounds read low 0.999 | S. cerevisiae deletion strains, locus YHR142W, strain chs7, active compounds read low 0.972 | S. cerevisiae deletion strains, locus YHR200W, strain rpn10, active compounds read low 1.01 | S. cerevisiae deletion strains, locus YIL066C, strain RNR3, active compounds read low 1.02 | S. cerevisiae deletion strains, locus YIL073C, strain SPO22, active compounds read low 1.08 | S. cerevisiae deletion strains, locus YIL125W, strain kgd1, active compounds read low 1.01 | S. cerevisiae deletion strains, locus YIR030C, strain dcg1, active compounds read low 1.02 | S. cerevisiae deletion strains, locus YJL092W, strain hpr5, active compounds read low 0.997 | S. cerevisiae deletion strains, locus YJL095W, strain BCK1 (second series), active compounds read low 0.983 | S. cerevisiae deletion strains, locus YJL095W, strain BCK1, active compounds read low 1 | S. cerevisiae deletion strains, locus YJL115W, strain asf1, active compounds read low 1 | S. cerevisiae deletion strains, locus YJL129C, strain trk1, active compounds read low 0.959 | S. cerevisiae deletion strains, locus YJL134W, strain LCB3, active compounds read low 0.996 | S. cerevisiae deletion strains, locus YJL154C, strain vps35, active compounds read low 0.991 | S. cerevisiae deletion strains, locus YJL164C, strain tpk1, active compounds read low 0.989 | S. cerevisiae deletion strains, locus YJL166W, strain qcr8, active compounds read low 0.982 | S. cerevisiae deletion strains, locus YJL168C, strain set2, active compounds read low 1.01 | S. cerevisiae deletion strains, locus YJL187C, strain SWE1 (second series), active compounds read low 1.01 | S. cerevisiae deletion strains, locus YKL009W, strain mrt4, active compounds read low 0.962 | S. cerevisiae deletion strains, locus YKL068W, active compounds read low 1.01 | S. cerevisiae deletion strains, locus YKL085W, strain MDH1 (second series), active compounds read low 1 | S. cerevisiae deletion strains, locus YKL085W, strain MDH1, active compounds read low 1 | S. cerevisiae deletion strains, locus YKL160W, strain elf1, active compounds read low 0.991 | S. cerevisiae deletion strains, locus YKL190W, strain CNB1, active compounds read low 0.996 | S. cerevisiae deletion strains, locus YKR001C, strain vps1, active compounds read low 1.01 | S. cerevisiae deletion strains, locus YKR026C, strain gcn3, active compounds read low 0.989 | S. cerevisiae deletion strains, locus YKR091W, strain srl3, active compounds read low 0.986 | S. cerevisiae deletion strains, locus YLL001W, strain dnm1, active compounds read low 0.989 | S. cerevisiae deletion strains, locus YLL026W, active compounds read low 1 | S. cerevisiae deletion strains, locus YLL041C, strain sdh2, active compounds read low 1 | S. cerevisiae deletion strains, locus YLR027C, strain aat2, active compounds read low 0.999 | S. cerevisiae deletion strains, locus YLR039C, strain RIC1, active compounds read low 1.06 | S. cerevisiae deletion strains, locus YLR058C, strain SHM2, active compounds read low 1.02 | S. cerevisiae deletion strains, locus YLR102C, strain apc9, active compounds read low 1.02 | S. cerevisiae deletion strains, locus YLR221C, strain rsa3, active compounds read low 0.993 | S. cerevisiae deletion strains, locus YLR258W, strain gsy2, active compounds read low 0.994 | S. cerevisiae deletion strains, locus YLR262C, strain YPT6 (second series), active compounds read low 0.994 | S. cerevisiae deletion strains, locus YLR262C, strain YPT6, active compounds read low 1.07 | S. cerevisiae deletion strains, locus YLR268W, strain sec22, active compounds read low 1.01 | S. cerevisiae deletion strains, locus YLR320W, strain mms22, active compounds read low 1 | S. cerevisiae deletion strains, locus YLR330W, strain CHS5, active compounds read low 1.01 | S. cerevisiae deletion strains, locus YLR342W, strain FKS1, active compounds read low 0.999 | S. cerevisiae deletion strains, locus YLR357W, strain rsc2, active compounds read low 0.995 | S. cerevisiae deletion strains, locus YLR370C, strain arc18, active compounds read low 0.981 | S. cerevisiae deletion strains, locus YLR371W, strain rom2, active compounds read low 0.954 | S. cerevisiae deletion strains, locus YLR384C, strain iki3, active compounds read low 0.977 | S. cerevisiae deletion strains, locus YLR418C, strain cdc73, active compounds read low 1.02 | S. cerevisiae deletion strains, locus YML016C, strain PPZ1, active compounds read low 1.01 | S. cerevisiae deletion strains, locus YML032C, strain rad52, active compounds read low 1 | S. cerevisiae deletion strains, locus YML120C, strain ndi1, active compounds read low 0.991 | S. cerevisiae deletion strains, locus YML124C, strain tub3, active compounds read low 1.01 | S. cerevisiae deletion strains, locus YMR058W, strain fet3, active compounds read low 0.998 | S. cerevisiae deletion strains, locus YMR078C, strain ctf18, active compounds read low 1.03 | S. cerevisiae deletion strains, locus YMR125W, strain sto1, active compounds read low 0.98 | S. cerevisiae deletion strains, locus YMR129W, active compounds read low 0.989 | S. cerevisiae deletion strains, locus YMR205C, strain PFK2, active compounds read low 0.999 | S. cerevisiae deletion strains, locus YMR223W, strain ubp8, active compounds read low 1.02 | S. cerevisiae deletion strains, locus YMR231W, strain pep5, active compounds read low 0.987 | S. cerevisiae deletion strains, locus YMR307W, strain GAS1, active compounds read low 1.02 | S. cerevisiae deletion strains, locus YNL067W, strain RPL9B, active compounds read low 1.02 | S. cerevisiae deletion strains, locus YNL071W, strain lat1, active compounds read low 0.998 | S. cerevisiae deletion strains, locus YNL128W, strain TEP1, active compounds read low 1.02 | S. cerevisiae deletion strains, locus YNL153C, strain GIM3, active compounds read low 1.01 | S. cerevisiae deletion strains, locus YNL209W, strain ssb2, active compounds read low 1.01 | S. cerevisiae deletion strains, locus YNL233W, strain BNI4, active compounds read low 0.995 | S. cerevisiae deletion strains, locus YNL248C, strain rpa49, active compounds read low 0.964 | S. cerevisiae deletion strains, locus YNL250W, strain rad50, active compounds read low 1.03 | S. cerevisiae deletion strains, locus YNL271C, strain bni1, active compounds read low 1.03 | S. cerevisiae deletion strains, locus YNL298W, strain CLA4, active compounds read low 1.02 | S. cerevisiae deletion strains, locus YNL307C, strain MCK1, active compounds read low 1.03 | S. cerevisiae deletion strains, locus YNL322C, strain KRE1 (second series), active compounds read low 0.988 | S. cerevisiae deletion strains, locus YNR049C, strain mso1, active compounds read low 0.999 | S. cerevisiae deletion strains, locus YNR052C, strain pop2, active compounds read low 1 | S. cerevisiae deletion strains, locus YOL006C, strain TOP1, active compounds read low 1.13 | S. cerevisiae deletion strains, locus YOL012C, strain htz1 0.879 | S. cerevisiae deletion strains, locus YOL147C, strain pex11, active compounds read low 1.01 | S. cerevisiae deletion strains, locus YOR001W, strain rrp6, active compounds read low 1 | S. cerevisiae deletion strains, locus YOR061W, strain CKA2, active compounds read low 1.02 | S. cerevisiae deletion strains, locus YOR069W, strain VPS5, active compounds read low 1 | S. cerevisiae deletion strains, locus YOR070C, strain gyp1, active compounds read low 1 | S. cerevisiae deletion strains, locus YOR080W, strain dia2, active compounds read low 0.983 | S. cerevisiae deletion strains, locus YOR083W, strain WHI5, active compounds read low 0.994 | S. cerevisiae deletion strains, locus YOR106W, strain vam3, active compounds read low 0.996 | S. cerevisiae deletion strains, locus YOR136W, strain idh2, active compounds read low 1.03 | S. cerevisiae deletion strains, locus YOR144C, strain elg1, active compounds read low 1.02 | S. cerevisiae deletion strains, locus YOR184W, strain ser1, active compounds read low 1.03 | S. cerevisiae deletion strains, locus YOR265W, strain rbl2, active compounds read low 1 | S. cerevisiae deletion strains, locus YOR270C, strain vph1, active compounds read low 0.914 | S. cerevisiae deletion strains, locus YOR290C, strain snf2, active compounds read low 0.967 | S. cerevisiae deletion strains, locus YOR316C, strain cot1, active compounds read low 1.02 | S. cerevisiae deletion strains, locus YPL051W, strain arl3, active compounds read low 1 | S. cerevisiae deletion strains, locus YPL078C, strain atp4, active compounds read low 0.986 | S. cerevisiae deletion strains, locus YPL106C, strain sse1, active compounds read low 0.988 | S. cerevisiae deletion strains, locus YPL240C, strain hsp82, active compounds read low 0.983 | S. cerevisiae deletion strains, locus YPR119W, strain clb2, active compounds read low 1.01 | S. cerevisiae deletion strains, locus YPR141C, strain kar3, active compounds read low 1.03 | S. cerevisiae deletion strains, locus YPR163C, strain tif3, active compounds read low 1.03 | S. cerevisiae deletion strains, locus YPR167C, strain met16, active compounds read low 1.02 | S. cerevisiae deletion strains, strain wtn01, active compounds read low 1.02 | S. cerevisiae strains, strain wild type, active compounds read low 1.02
